Source: PubChem BioAssay (NCATS)
Records with an inconclusive call do not appear. Entries that show only a call come without a potency. Calls of active or inactive are those of the source. The call rests on the fitted dose curve; in most records, active means well fitted cell-killing curve with a large enough effect; inconclusive means small, poorly fitted or top-dose-only effect; inactive means flat fitted curve, though single readings scatter.

assay: Quantitative highthroughput screen to assess conditional lethalithy of NOMO1 cells grown in RPMI1640 with untreated serum (RPMI+s) (AID 1963876); settings: NOMO1 AML cells in RPMI+serum, CellTiter-Glo viability, 48 h; series mostly up to 45.8 µM; further: nearly all actives have a fitted effect of over 35% in size
Excerpt: Assay Provider: Jason Cantor Ph.D.
Department of Biochemistry
University of Wisconsin-Madison, Madison, WI, USA
Chemical screening studies have identified drug sensitivities across hundreds of cancer cell lines but most putative therapeutics fail to translate. Discovery and development of drug candidates in models that more accurately reflect nutrient levels in human blood is a major challenge. Here we performed high-throughput screens in conventional versus Human Plasma-Like Medium (HPLM) to identify compounds that were "missed" when screening using the artificial culture condition. Sets of conditional anticancer compounds spanned phases of clinical development and included non-oncology drugs were assessed. […] We also traced conditional phenotypes for several chemotherapeutics to availability of HPLM-specific metabolites and confirmed others for compounds whose reported targets are encoded by nonessential genes. Our findings establish generalizable strategies for exploiting conditional lethality in HPLM to reveal therapeutic candidates and mechanisms of action in cancer cells.
Described herein are the results of each viability screens against three cell lines: NOMO1 (an acute myeloid leukemia cell line); P12-Ichikawa (a T-cell acute lymphoblastic leukemia); and SEM (a B-cell ALL). Each assay was screened using 3 different cell culture media: homemade human plasma-Like medium with 10% dialyzed fetal bovine serum (HPLM+ds); RPMI1640 with 10% untreated FBS and 5mM glucose (RPMI+s); and RPMI1640 with 10% dialyzed fetal bovine serum and 5 mM glucose (RPMI+ds).
PROTOCOL TABLE (as described by Inglese J, Shamu CE and Guy RK. 2007)
SEQUENCE No. (e.g., 1, 2, 3, etc.); […] (e.g., Cells, Incubation, Reagent, etc.); VALUE and DESCRIPTION.
1; Cells; 5 uL; white, solid bottom 1536-well Greiner assay plate.
2; Compounds; 23 nL; Kalypsis pin tool (Wako USA) equipped with a 1536-well pin head to transfer to the assay plates.
3; Incubation; 48 hours; 37C incubation.
4; Reagent; 3 uL; CellTiter Glo (Promega).
5; Incubation; 5 min, room temperature
6; Detection; Luminescence, Viewlux PerkinElmer.
NOTES (numbers refer to Sequence numbers above)
1. Briefly, 5 ul of cell reagent was dispensed using a Multidrop Combi Dispenser. The NOMO1 and SEM cells were plated at 500 cells/well and the P12-Ichikawa line at 1000 cells/well.
2. After seeding the cells, 23 nL of MIPE 4.1 library compounds (in DMSO) were added to each plate using a Kalypsys 1536 Pintool dispenser. Bortezomib at final concentration of […] and DMSO were added to each plate as positive and negative controls respectively. For each screen, MIPE 4.1 compounds were added over an eleven-point concentration range […] in 3-fold dilutions.
3. Each plate was covered with a stainless steel gasketed lid to prevent evaporation and incubated for 48 hour at 37C, 95% relative humidity, and 5% CO2.
4-5. Three microliter CellTilter-GloTM luminescent substrate mix (Promega) reagent was added to the assay plate and incubated at room temperature for 5 min.
6. The luminescence signal was measured using a ViewLux (PerkinElmer) multiplate reader with a 2 second exposure time per plate. Data for each compound were normalized as percent viability such that measurements for DMSO and the empty well controls in each plate were defined as 100% and 0%, respectively.
Potency means the concentration at half of the fitted maximal effect.

Structure (SMILES) | Potency
O=c1[nH]c2ccc(Cl)cc2c(N[C@@H]2CN3CCC2CC3)c1-c1nc2ccccc2[nH]1 | 132 nM (active)
COc1ccc2c(c1)[C@]13CCCCC1C(C2)N(C)CC3 (stereo not given in full) | inactive
Cc1nc(-c2ccc(-c3ccc(C(=O)N4CCc5cc6c(cc54)C4(CCN(C)CC4)CO6)cc3)c(C)c2)no1 | inactive
O=C1C=CC[C@@H]2[C@H]3CCCN4CCC[C@@H](CN12)[C@@H]34 | inactive
CC(O)=C(C#N)C(=O)Nc1cc(Br)ccc1Br | inactive
COC[C@H]1OC(=O)c2coc3c2[C@@]1(C)C1=C(C3=O)[C@@H]2CC[C@H](O)[C@@]2(C)C[C@@H]1OC(C)=O | inactive
CCc1c(C(=O)C(N)=O)c2c(OCC(=O)O)cccc2n1Cc1ccccc1 | inactive
C[C@@]12OC(=O)[C@]1([C@@H](O)[C@@H]1C=CCCC1)NC(=O)[C@H]2CCCl | 235 nM (active)
O=S(=O)(F)Cc1ccccc1 | inactive
CCCCCC[C@H]1C(=O)O[C@H](C)[C@H](NC(=O)c2cccc(NC=O)c2O)C(=O)O[C@@H](C)[C@@H]1OC(=O)CC(C)C | inactive
CC(=CCCC1=CCC(C2=CC(=O)OC2O)OC1O)CCC1=C(C)CCCC1(C)C (stereo not given) | inactive
CC(C)c1cccc(C(C)C)c1O | inactive
C[C@@H]1C[C@@H]([C@H](O)CC2CC(=O)NC(=O)C2)C(=O)[C@@H](C)C1 | 1660 nM (active)
CC(=Cc1csc(C)n1)[C@@H]1C[C@H]2O[C@@H]2CCC[C@H](C)[C@@H](O)[C@@H](C)C(=O)C(C)(C)[C@@H](O)CC(=O)O1 | inactive
COc1cc(C(=O)N2CC[C@@H](O)[C@@H](N)C2)cc2nc(-c3cc4ccccc4n3CC3CC3)n(C)c12 | 933 nM (active)
CC(C)C[C@H](CN)CC(=O)O | inactive
C[C@@H]1CC[C@H]2[C@@H](C)C(=O)O[C@@H]3O[C@@]4(C)CC[C@H]1[C@]32OO4 | inactive
CCOC(=O)c1c(C(C#N)=CN)c2ccc(Cl)c(Cl)c2n1C | inactive
C[C@@H]1[C@@H](CC(C[C@H]2O[C@@H]3O[C@]4(C)CC[C@@H]5[C@H](C)CC[C@@H]([C@H]2C)[C@@]35OO4)C[S+](=O)([O-])c2ccc(COC(=O)N(C)C)cc2)O[C@@H]2O[C@]3(C)CC[C@H]4[C@H](C)CC[C@@H]1[C@@]24OO3 (stereo not given in full) | 833 nM (active)
CN1CCN(C(=O)O[C@H]2c3nccnc3C(=O)N2c2ccc(Cl)cn2)CC1 | inactive

Structure (SMILES) | Potency
C[C@]12CCC(=O)C(O)=C1CC[C@@H]1[C@H]3CCC(=O)[C@@]3(C)CC[C@@H]12 | inactive
Cc1cccc(C)c1NC(=O)CN1CCCC1=O | inactive
O=C(O)C(=O)c1cn(Cc2ccccc2)c2ccc(-c3ccc(OC(F)(F)F)cc3)cc12 | inactive
CCNC(=O)CC1N=C(c2ccc(Cl)cc2)c2cc(OC)ccc2-n2c(C)nnc21 (stereo not given) | inactive
NCC1(CC(=O)O)CCCCC1 | inactive
Cc1c(C(=O)Nc2cccc(C(F)(F)F)c2)cc(-c2ccccc2)n1CCCN1CCOCC1 | inactive
COc1ccc(C(=O)c2c(C)n(CCN3CCOCC3)c3cc(I)ccc23)cc1 | 935 nM (active)
CC(C)[C@]12O[C@@H]1[C@@H]1O[C@]13[C@]1(O[C@H]1C[C@@H]1C4=C(CC[C@@]13C)C(=O)OC4)[C@H]2O | 1.2 nM (active)
COC1=C[C@@H]2[C@@H]3Cc4ccc(OC)c(O)c4[C@]2(CCN3C)CC1=O | inactive
C#CCN(C)[C@H](C)Cc1ccccc1 | inactive
CN1C(=O)CCS(=O)(=O)C1c1ccc(Cl)cc1 (stereo not given) | inactive
CC[C@@H](C(N)=O)N1CCCC1=O | inactive
COc1ccc2c(c1)CN(C)CC2c1ccc(Cl)c(Cl)c1 (stereo not given) | 23500 nM (active)
C[C@]12CCC(=O)C=C1CC[C@@H]1[C@H]3CC[C@](C)(O)[C@@]3(C)CC[C@@H]12 | inactive
O=C(O)CNC(=O)c1c(O)c2ccccc2n(Cc2ccccc2)c1=O | inactive
Oc1ccc2c3c1O[C@H]1c4[nH]c5c(c4C[C@@]4(O)[C@@H](C2)N(CC2CC2)CC[C@]314)C[C@@]1(O)[C@H]2Cc3ccc(O)c4c3[C@@]1(CCN2CC1CC1)[C@H]5O4 | inactive
CC1=C2C[C@@H]3[C@@H](CC=C4C[C@@H](O)CC[C@@]43C)[C@@H]2CC[C@]12O[C@H]1C[C@H](C)CN[C@H]1[C@H]2C | inactive
O=C(O)c1nn(Cc2ccc(Cl)cc2Cl)c2ccccc12 | inactive
C=C(C)[C@H]1Cc2c(ccc3c2O[C@@H]2COc4cc(OC)c(OC)cc4[C@@H]2C3=O)O1 | 5260 nM (active)
COc1ccc2c(c1OC)CN1CCc3cc4c(cc3C1C2)OCO4 (stereo not given) | 1480 nM (active)
